LmPK inhibitor = blocks Leishmania mexicana pyruvate kinase activity | Q27686 | purified LmPK, Kinase-Glo ATP luminescence, 1 h | Potency, µM (top dose mostly 57.5 µM), inactives show top-dose activity change, negative = inhibition, hits mostly inhibitors | 0.37% of 290,000 active; note: potency is the fitted concentration of half-maximal effect; % is set by controls: 0 for no effect and ±100 for the full control effect
Target sequence (Q27686 whole entry, looked up): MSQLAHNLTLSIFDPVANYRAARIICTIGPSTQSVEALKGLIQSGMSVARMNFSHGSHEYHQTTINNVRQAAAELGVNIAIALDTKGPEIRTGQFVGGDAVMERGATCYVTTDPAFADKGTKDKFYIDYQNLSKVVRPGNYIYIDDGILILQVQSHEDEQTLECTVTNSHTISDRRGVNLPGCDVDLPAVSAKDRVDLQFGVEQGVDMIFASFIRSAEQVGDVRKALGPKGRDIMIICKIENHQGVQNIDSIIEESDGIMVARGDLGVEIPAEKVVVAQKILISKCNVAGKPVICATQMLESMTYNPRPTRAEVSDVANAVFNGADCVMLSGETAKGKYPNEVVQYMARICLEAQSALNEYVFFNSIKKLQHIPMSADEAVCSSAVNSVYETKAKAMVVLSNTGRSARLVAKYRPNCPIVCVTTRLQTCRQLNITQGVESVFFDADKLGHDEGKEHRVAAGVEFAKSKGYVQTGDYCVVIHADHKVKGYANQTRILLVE
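Pyruvate kinase activity monitored as ATP production (luciferase luminescence). Conditions: 0.1 nM enzyme, 0.5 mM PEP, 0.1 mM ADP, 1 h, RT; normalized against uninhibited and no-enzyme wells.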
Tb PYK inh = blocks Trypanosoma brucei pyruvate kinase. TbPYK enzyme, Kinase-Glo Plus ATP luminescence, 45 min. 0.12% of 410,000 active. Potency, µM (titrated, usually from 76.8 µM), inactives show at the highest dose activity, negative = inhibition, hits mostly inhibitors. Q57TT1; note: potency is the fitted concentration of half-maximal effect; % is set by controls: 0 for no effect and ±100 for the full control effect; nearly all actives have a fitted effect of over 50% in size
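Luminescence from Kinase-Glo Plus, added after a 45-minute room-temperature reaction, served as the end-point read-out. The enzyme and substrate were preincubated with compound before ADP (130 uM final) initiated turnover. Concentration-effect curves came from normalized qHTS data.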
Shiga toxin inh = blocks Shiga toxin action in Vero cells; Vero cells, Shiga toxin protein synthesis inhibition reporter; inhibition, % at 38.7 µM; 9.2% of 290,000 active; in the data active = inhibition mostly above about 28%, no sharp cut-off; inactive = mostly below about 43%; note: 0% is about no effect
Sm TGR inh = S. mansoni TGR enzyme inhibition; 3% of 360,000 active; AID 485364; Potency, µM (doses to about 114 µM), for the others: at the highest dose activity change, negative = inhibition, most hits filed as inhibitors; purified TGR, DTNB reduction, TNB absorbance 405 nm; note: potency is the fitted concentration of half-maximal effect; % is set by controls: 0 for no effect and ±100 for the full control effect; nearly all actives have a fitted effect of over 60% in size
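TGR 20 nM + NADPH 100 uM (dispensed conc.), cpd preinc 15 min RT; start with NADPH (500 uM addition) then DTNB (15 mM addition). Kinetic TNB absorbance, 405 nm filter. Four-parameter Hill fit across titration.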
Giardia FBPA inh = inhibitors of Giardia lamblia fructose-1,6-bisphosphate aldolase | A8B2U2 | purified Giardia FBPA | Potency, µM (titrated, usually from 59.6 µM), inactives show at the highest dose activity, negative = inhibition, hits mostly inhibitors | 0.71% of 290,000 active | AID 2451; note: potency is the fitted concentration of half-maximal effect; % is set by controls: 0 for no effect and ±100 for the full control effect; nearly all actives have a fitted effect of over 55% in size
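40 nM FBPA preincubated 10 min at RT with compound (up to 57.5 uM final), then substrate plus GAPDH/TPI/NAD/arsenate coupling and diaphorase/resazurin added. Fluorescence read after 20 min at RT, 525/598 nm.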
Cycloheximide cs = counter-screen for Shiga toxin inhibitors: cycloheximide protein synthesis inhibition. cell reporter, cycloheximide protein synthesis inhibition counterscreen. 12% of 300,000 active. max response, %; in the data active = max response mostly above about 13%, no sharp cut-off; inactive = mostly below about 14%; note: read at 38.3 µM for the half of the compounds with a filed dose; 0% is about no effect
* marks the source's active call; other numbers are inactive results; ? = inconclusive; . = no result given. This excerpt belongs to a sample that is enriched for hits. Unless noted, calls come from the whole dose curve; as a rule, active = well fitted curve in the direction sought with a large enough effect; inconclusive = small, poorly fitted or top-dose-only effect, or another doubt; inactive = no such curve, though single readings can be large; an effect the other way counts as inactive or inconclusive.

SMILES | LmPK inhibitor | Tb PYK inh | Shiga toxin inh | Sm TGR inh | Giardia FBPA inh | Cycloheximide cs
O=c1c2ccccc2nc(-c2ccc(Cl)cc2)n1CCCCOc1ccc(F)cc1 | . | 1.0% | . | -2.8% | . | .
Cc1ccc(C(=O)Nc2ccc3c(c2)CCC3)o1 | ? | -12.9% | 98.5* | 0.4% | -14.5% | 63.1*
Clc1ccc(Cn2nc(-c3ccccc3)nc2-c2ccccc2)cc1 | -8.4% | -13.1% | -4.8 | -9.4% | -1.5% | 7.5
Cc1nc(NCCO)c2nc(-c3ccccc3)n(CCCN(C)C)c2n1 | . | . | . | . | 0.5% | .
CCc1ccc(CN(C)C(=O)CCc2nnc(COc3ccccc3)o2)cc1 | 2.2% | 7.0% | 80.8* | -5.1% | 0.1% | 29.7*
COc1ccc(Cl)cc1N=C1NC(=O)CC(C(=O)Nc2ccccc2C(F)(F)F)S1 (stereo not drawn) | . | 0.3% | . | -7.9% | . | .
COc1ccc(CCN2CCCC(CN(C)C(=O)c3ccoc3)C2)cc1 (stereo not drawn) | 2.9% | -2.9% | 142.2* | 7.8% | . | 51.8*
Cc1cc2c(cc1C)NC(c1c(C)n(C)n(-c3ccccc3)c1=O)C1=C(CC(C)(C)CC1=O)N2 (stereo not drawn) | 3.2% | 0.4% | 39.3* | ? | ? | 18.8*
COc1ccc(CCN2CNc3c(c(=O)n(C)c(=O)n3C)C2)cc1 | -2.9% | -3.0% | -3.9 | 89.1µM* | -0.5% | -3.9
Cc1cccc(C(=O)NCCC(=O)Nc2nc(C)c(Cc3ccc4c(c3)OCO4)s2)c1 | 4.5% | 4.4% | 15.5 | 0.5% | 5.8% | 9.0
CCOc1ccccc1NC(=O)N1c2ccccc2Sc2ccccc21 | . | -2.4% | . | 8.8% | . | .
O=C(COc1ccccc1)NCC(=O)N/N=C/c1ccc(Cl)cc1 | -2.8% | 2.3% | -5.3 | 5.7% | 2.0% | 2.0
COc1cccc(C2CC(=O)Nc3c2c(=O)n(C)c2ncnn32)c1OC (stereo not drawn) | . | 2.4% | . | -3.5% | . | .
CCc1ccc(Cn2c(CNS(=O)(=O)c3ccc4c(c3)CCCC4)nc3cccnc32)cc1 | . | -0.6% | . | -0.3% | . | .
Cc1cccc(C(=O)N/N=C/c2ccc[nH]2)c1 | 0.0% | -3.8% | 80.1* | 3.1% | ? | 23.9*
CC(=O)Nc1ccc(NC(=O)c2cc(-c3ccc(F)cc3C)n[nH]2)cc1 | . | -1.3% | . | . | . | .
O=C(c1ccc(COc2ccc(Cl)cc2Cl)o1)N1CCCC1 | 1.7% | -5.6% | 31.3 | 0.0% | . | 33.2*
COc1ccc(NS(=O)(=O)NC(=O)c2c[nH]c3ccccc23)cc1 | -3.6% | -1.3% | 3.2 | -3.7% | . | -0.7
N#CC(c1ccc(Cl)cc1)c1c(Cl)cc(-n2ncc(=O)[nH]c2=O)cc1Cl (stereo not drawn) | . | 2.2% | . | . | . | .
CC1CCN(C(=O)C2COc3ccccc3C2)CC1 (stereo not drawn) | . | 0.7% | . | 1.0% | . | .
Cc1cccc(CSc2nnc(-c3ccco3)o2)c1 | -0.3% | -16.9% | 88.8* | 3.2% | -7.1% | 31.8*
CCOc1ccc(C(C)=O)cc1CC(C(N)=O)C(N)=O | 9.5% | 13.2% | -9.3 | -19.9% | 0.1% | -2.3
O=C(NNC(=O)c1ccc[nH]1)Nc1cccc(C(F)(F)F)c1 | -0.5% | 3.0% | 72.0* | -0.4% | 4.2% | 43.3*
O=C(O)CC/C(=N\Nc1ccc([N+](=O)[O-])cc1S(=O)(=O)N1CCOCC1)c1cccs1 | 5.4% | -17.1% | -5.5 | 39.8µM* | -12.6% | 0.8
C/C(=N/NC(=O)OC(C)(C)C)c1ccco1 | ? | -9.2% | 65.6* | -19.7% | -2.3% | 29.0*
O=C(NC1CCSc2ccccc21)c1ccccc1F (stereo not drawn) | -5.3% | 1.6% | 53.8* | 4.1% | . | 31.5*
Cc1cc(C(=O)N2CCc3ccccc32)c2cc(F)ccc2n1 | -4.3% | -3.8% | 71.9* | -0.6% | 9.3% | 35.4*
O=C(NCc1ccccc1Cl)c1ccc(NC(=O)N2CCSc3ccccc32)cc1 | . | 1.8% | . | 2.1% | . | .
CC1CCc2c(C(=O)NCc3cccnc3)csc2C1 (stereo not drawn) | 0.7% | -10.5% | -7.0 | -7.0% | 0.8% | 6.4
Cc1[nH]c(C)c(C(=O)/C=C/c2ccc([N+](=O)[O-])cc2)c1C | -3.5% | 2.0% | 128.8* | ? | -5.4% | 59.7*

From PubChem
